Test results taken from the supplement of paper PMC10849652.
Of roughly 8,800 targets only a part is listed; those with a hit were picked by preference. About 0.5% of all pairs of compound and target were hits. A number with no mark means an inactive call.

Key:
Experiment in all cases: log2 fold change, soluble protein after heating vs DMSO (PISA); higher = thermal stabilisation; K562 lysate, 10 uM; active = over 0.2 and 3.5 SD of the protein, either way, in both replicates (recomputed)
ibrutinib = compound: C=CC(=O)N1CCC[C@@H](n2nc(-c3ccc(Oc4ccccc4)cc3)c3c(N)ncnc32)C1 [ibrutinib]
In short: (§1)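 Quantification was by TMTpro 16plex LC-MS/MS with equalised channel sums, applied to the supernatant after 21,000xg for 90 min. Samples were crude K562 extract at 1 mg/mL protein in PBS pH 7.4 with 1 mM MgCl2, treated with 10 μM compound for 30 min, heated for 3 min across 48°C-58°C, pooled and brought to 0.5% NP-40 at 4°C. Values are log-two fold changes in thermal stability relative to solvent controls, from duplicates.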

[1] = compound: CC(=O)c1cnc2ccc(-c3cc(Cl)c(O)c(Cl)c3)nc2c1N[C@H]1CC[C@H](CN(C)C)CC1
In short: as §1

ralimetinib = compound: CC(C)(C)Cn1c(N)nc2ccc(-c3[nH]c(C(C)(C)C)nc3-c3ccc(F)cc3)nc21 [ralimetinib]
In short: as §1

[2] = compound: CC(C)(O)CC(=O)NCCn1ccc2ncnc(Nc3ccc(Oc4cccc(C(F)(F)F)c4)c(Cl)c3)c21
In short: as §1

[3] = compound: CC(C)C1=C2N=C(C=C(N2N=C1)NCC3=CC=CC=C3)NCCCCCCN
In short: as §1

[4] = compound: CC1=C(C(CC(=O)N1)C2=CC=C(C=C2)C(F)(F)F)C(=O)NC3=C(C=C4C(=C3)C=NN4)F
In short: as §1

[5] = compound: CC1=C(C2=C(C=C1)C(=O)C3=CC=CC=C3N2CCCN)C
In short: as §1

[6] = compound: CC1=C(C=C(C=C1)NC(=O)C2=CC(=CC=C2)C(C)(C)C#N)NC3=CC4=C(C=C3)N=CN(C4=O)C
In short: as §1

[7] = compound: CC1=C(C=C(C=C1)NC(=O)C2=CC(=CC=C2)N(C)C)NC(=O)C3=CC=C(C=C3)O
In short: as §1

[8] = compound: CC1=CC=C(C=C1)SC2=C3C=C(SC3=CN=C2)C(=O)N
In short: as §1

vemurafenib = compound: CCCS(=O)(=O)Nc1ccc(F)c(C(=O)c2c[nH]c3ncc(-c4ccc(Cl)cc4)cc23)c1F [vemurafenib]
In short: as §1

[9] = compound: CCCS(=O)(=O)Nc1ccc(F)c(C(=O)c2c[nH]c3ncc(Cl)cc23)c1F
In short: as §1

barasertib = compound: CCN(CCCOc1ccc2c(Nc3cc(CC(=O)Nc4cccc(F)c4)[nH]n3)ncnc2c1)CCOP(=O)(O)O [barasertib]
In short: as §1

[10] = compound: CC[C@@H]1C(=O)N(C)c2cnc(Nc3ccc(C(=O)NC4CCN(C)CC4)cc3OC)nc2N1C1CCCC1
In short: as §1

volasertib = compound: CC[C@@H]1C(=O)N(C)c2cnc(Nc3ccc(C(=O)N[C@H]4CC[C@H](N5CCN(CC6CC6)CC5)CC4)cc3OC)nc2N1C(C)C [volasertib]
In short: as §1

[11] = compound: CCn1c(C(=O)N(C2CC2)C2CC2)cc2c3c(ncn3C)c(Nc3cc(C)n(C)n3)nc21
In short: as §1

[12] = compound: CCn1cc(-c2ccnc3[nH]c(-c4cccc(CN(C)C)c4)cc23)c(-c2ccc(NC(=O)N(C)C)cc2)n1
In short: as §1

[13] = compound: CN1CCC(CNc2ccc3ncc(-c4cccc(OC(F)(F)F)c4)n3n2)CC1
In short: as §1

saracatinib = compound: CN1CCN(CCOc2cc(OC3CCOCC3)c3c(Nc4c(Cl)ccc5c4OCO5)ncnc3c2)CC1 [saracatinib]
In short: as §1

sotrastaurin = compound: CN1CCN(c2nc(C3=C(c4c[nH]c5ccccc45)C(=O)NC3=O)c3ccccc3n2)CC1 [sotrastaurin]
In short: as §1

UniProt Q14103, sequence (Q14103 whole entry, looked up): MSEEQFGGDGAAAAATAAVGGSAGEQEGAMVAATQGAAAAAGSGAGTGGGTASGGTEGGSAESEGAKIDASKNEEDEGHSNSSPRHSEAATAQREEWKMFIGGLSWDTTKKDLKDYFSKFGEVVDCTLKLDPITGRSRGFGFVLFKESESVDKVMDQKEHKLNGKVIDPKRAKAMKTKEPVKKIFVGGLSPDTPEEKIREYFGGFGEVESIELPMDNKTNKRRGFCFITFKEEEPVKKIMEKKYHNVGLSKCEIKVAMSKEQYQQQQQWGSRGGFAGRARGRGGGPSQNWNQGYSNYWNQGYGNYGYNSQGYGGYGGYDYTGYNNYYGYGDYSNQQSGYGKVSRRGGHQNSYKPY
UniProt Q9Y287, sequence (Q9Y287 whole entry, looked up): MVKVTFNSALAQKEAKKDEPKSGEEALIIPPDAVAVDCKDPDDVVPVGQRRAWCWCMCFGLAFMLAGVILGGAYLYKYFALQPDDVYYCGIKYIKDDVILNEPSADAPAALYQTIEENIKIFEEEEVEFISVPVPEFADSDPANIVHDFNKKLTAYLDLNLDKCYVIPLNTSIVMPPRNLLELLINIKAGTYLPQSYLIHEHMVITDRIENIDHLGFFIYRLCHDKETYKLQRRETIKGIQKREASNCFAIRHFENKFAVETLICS
UniProt Q99795, sequence (Q99795 whole entry, looked up): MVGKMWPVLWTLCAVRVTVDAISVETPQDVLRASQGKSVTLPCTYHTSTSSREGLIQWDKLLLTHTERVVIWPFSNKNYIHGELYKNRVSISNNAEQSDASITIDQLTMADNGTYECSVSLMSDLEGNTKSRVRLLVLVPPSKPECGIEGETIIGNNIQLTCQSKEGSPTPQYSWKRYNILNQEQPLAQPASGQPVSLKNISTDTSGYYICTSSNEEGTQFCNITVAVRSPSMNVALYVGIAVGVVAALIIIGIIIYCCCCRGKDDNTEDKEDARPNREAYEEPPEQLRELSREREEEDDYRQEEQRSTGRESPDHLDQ
UniProt P22692, sequence (P22692 whole entry, looked up): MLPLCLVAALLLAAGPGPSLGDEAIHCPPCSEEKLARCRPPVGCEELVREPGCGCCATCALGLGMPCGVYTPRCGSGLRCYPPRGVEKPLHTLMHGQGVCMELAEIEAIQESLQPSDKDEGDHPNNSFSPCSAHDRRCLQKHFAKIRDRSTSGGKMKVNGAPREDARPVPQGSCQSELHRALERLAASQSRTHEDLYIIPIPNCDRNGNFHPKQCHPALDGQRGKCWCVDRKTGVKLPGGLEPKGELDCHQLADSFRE
UniProt P80108, sequence (P80108 whole entry, looked up): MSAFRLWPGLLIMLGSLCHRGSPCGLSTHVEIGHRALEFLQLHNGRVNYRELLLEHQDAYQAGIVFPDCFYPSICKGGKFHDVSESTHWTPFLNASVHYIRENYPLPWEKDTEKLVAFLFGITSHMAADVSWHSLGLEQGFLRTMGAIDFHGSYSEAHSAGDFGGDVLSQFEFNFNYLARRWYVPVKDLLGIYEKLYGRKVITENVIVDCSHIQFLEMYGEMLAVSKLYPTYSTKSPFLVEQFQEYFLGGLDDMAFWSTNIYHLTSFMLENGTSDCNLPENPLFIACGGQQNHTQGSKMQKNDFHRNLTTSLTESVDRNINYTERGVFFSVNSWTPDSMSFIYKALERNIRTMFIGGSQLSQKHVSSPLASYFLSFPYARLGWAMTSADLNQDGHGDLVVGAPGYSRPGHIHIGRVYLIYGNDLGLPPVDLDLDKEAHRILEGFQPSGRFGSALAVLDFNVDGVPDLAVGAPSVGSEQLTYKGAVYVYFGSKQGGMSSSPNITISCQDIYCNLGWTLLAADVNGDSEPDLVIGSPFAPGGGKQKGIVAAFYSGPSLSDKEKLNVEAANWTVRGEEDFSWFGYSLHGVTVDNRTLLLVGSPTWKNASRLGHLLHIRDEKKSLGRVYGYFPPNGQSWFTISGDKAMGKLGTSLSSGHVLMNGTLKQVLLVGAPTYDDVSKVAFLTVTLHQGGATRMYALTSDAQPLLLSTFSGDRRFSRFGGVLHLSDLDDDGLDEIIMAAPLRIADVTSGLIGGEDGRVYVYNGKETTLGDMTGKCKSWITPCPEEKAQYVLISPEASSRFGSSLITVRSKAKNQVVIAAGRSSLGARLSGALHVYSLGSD
UniProt Q14571, sequence (Q14571 whole entry, looked up): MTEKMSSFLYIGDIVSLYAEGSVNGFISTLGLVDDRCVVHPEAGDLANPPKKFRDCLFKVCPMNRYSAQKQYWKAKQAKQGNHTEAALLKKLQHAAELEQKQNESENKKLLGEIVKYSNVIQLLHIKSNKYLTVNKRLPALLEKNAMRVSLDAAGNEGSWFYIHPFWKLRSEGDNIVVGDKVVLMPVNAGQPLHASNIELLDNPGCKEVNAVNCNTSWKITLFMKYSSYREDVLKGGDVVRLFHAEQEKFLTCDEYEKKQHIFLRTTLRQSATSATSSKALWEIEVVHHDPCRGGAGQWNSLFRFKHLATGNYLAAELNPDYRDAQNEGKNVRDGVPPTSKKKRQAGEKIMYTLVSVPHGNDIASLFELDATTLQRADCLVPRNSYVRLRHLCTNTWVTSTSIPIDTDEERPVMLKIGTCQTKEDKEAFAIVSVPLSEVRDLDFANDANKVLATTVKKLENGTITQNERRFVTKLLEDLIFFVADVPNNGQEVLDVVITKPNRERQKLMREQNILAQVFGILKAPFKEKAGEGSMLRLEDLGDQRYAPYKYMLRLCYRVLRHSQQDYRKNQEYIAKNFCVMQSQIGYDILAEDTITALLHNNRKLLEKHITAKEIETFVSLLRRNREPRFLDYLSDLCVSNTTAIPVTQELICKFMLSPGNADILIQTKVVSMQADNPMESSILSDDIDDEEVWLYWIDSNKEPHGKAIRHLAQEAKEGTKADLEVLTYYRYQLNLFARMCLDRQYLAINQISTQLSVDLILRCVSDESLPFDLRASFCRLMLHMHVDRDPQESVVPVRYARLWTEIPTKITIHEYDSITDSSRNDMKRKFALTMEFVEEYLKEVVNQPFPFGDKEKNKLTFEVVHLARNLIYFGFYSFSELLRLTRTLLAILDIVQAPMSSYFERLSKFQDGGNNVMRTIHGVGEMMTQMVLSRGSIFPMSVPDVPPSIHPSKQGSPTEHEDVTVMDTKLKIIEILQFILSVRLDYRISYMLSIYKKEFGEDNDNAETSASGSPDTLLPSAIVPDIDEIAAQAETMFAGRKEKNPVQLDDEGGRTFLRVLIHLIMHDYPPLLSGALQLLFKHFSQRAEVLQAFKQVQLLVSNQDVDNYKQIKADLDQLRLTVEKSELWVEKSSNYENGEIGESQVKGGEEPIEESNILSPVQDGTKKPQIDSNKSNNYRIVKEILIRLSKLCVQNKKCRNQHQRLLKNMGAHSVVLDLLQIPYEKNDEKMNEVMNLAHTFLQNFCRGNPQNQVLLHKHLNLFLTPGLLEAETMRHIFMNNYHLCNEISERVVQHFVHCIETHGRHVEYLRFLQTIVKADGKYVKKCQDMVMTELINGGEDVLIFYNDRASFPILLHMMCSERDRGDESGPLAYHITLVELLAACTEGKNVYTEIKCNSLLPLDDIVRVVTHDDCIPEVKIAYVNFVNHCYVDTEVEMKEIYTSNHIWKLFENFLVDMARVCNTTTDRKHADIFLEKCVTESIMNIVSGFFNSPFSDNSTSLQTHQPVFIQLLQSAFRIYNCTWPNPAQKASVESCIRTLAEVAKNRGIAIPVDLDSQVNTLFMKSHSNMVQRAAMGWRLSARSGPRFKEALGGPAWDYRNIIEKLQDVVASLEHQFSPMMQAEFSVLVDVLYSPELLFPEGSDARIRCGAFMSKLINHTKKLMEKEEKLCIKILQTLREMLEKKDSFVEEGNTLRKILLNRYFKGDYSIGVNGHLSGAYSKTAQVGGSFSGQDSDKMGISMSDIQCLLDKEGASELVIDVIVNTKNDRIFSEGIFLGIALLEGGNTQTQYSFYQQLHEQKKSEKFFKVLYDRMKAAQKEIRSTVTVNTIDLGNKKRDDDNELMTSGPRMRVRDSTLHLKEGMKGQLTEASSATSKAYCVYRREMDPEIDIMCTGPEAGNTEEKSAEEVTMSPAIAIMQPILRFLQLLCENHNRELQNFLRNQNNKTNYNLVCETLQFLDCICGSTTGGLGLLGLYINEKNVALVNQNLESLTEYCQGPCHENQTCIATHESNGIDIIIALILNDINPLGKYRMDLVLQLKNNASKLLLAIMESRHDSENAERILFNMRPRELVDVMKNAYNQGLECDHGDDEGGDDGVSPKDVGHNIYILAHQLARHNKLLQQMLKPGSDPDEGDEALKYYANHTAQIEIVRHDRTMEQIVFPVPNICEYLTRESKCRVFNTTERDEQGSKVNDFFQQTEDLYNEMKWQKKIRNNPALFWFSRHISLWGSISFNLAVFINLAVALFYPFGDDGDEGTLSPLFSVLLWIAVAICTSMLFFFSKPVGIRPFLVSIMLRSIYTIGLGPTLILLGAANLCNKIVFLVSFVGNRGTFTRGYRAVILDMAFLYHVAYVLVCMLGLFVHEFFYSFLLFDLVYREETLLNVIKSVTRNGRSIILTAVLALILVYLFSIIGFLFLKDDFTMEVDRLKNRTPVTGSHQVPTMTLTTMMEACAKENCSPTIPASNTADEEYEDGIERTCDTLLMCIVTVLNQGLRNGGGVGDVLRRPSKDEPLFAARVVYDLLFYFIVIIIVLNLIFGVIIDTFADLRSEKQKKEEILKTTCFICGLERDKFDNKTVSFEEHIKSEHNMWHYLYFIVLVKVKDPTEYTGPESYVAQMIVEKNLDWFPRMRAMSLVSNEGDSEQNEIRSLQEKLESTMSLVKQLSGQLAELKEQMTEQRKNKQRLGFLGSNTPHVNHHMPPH
UniProt Q9H079, sequence (Q9H079 whole entry, looked up): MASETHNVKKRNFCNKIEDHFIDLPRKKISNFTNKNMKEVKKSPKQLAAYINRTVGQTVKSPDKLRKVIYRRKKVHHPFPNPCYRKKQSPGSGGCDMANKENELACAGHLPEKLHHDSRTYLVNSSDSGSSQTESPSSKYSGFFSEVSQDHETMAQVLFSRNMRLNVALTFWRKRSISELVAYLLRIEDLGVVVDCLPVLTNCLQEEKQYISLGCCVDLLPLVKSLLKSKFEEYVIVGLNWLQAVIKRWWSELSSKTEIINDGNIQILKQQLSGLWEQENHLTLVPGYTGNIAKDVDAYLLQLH

| Target | log2 fold change (ibrutinib) | log2 fold change [1] | log2 fold change (ralimetinib) | log2 fold change [2] | log2 fold change [3] | log2 fold change [4] | log2 fold change [5] | log2 fold change [6] | log2 fold change [7] | log2 fold change [8] | log2 fold change (vemurafenib) | log2 fold change [9] | log2 fold change (barasertib) | log2 fold change [10] | log2 fold change (volasertib) | log2 fold change [11] | log2 fold change [12] | log2 fold change [13] | log2 fold change (saracatinib) | log2 fold change (sotrastaurin) |
| --- | --- | --- | --- | --- | --- | --- | --- | --- | --- | --- | --- | --- | --- | --- | --- | --- | --- | --- | --- | --- |
| HNRNPD isoform 2 (UniProt Q14103) | 0 | -0.142 | -0.039 | -0.01 | 0.016 | -0.046 | 0.001 | 0.034 | -0.014 | -0.011 | 0.011 | 0.002 | -0.052 | 0.022 | 0.029 | -0.036 | 0.857 (active) | -0.135 | 0 | -0.08 |
| HNRNPDL (UniProt O14979) | 0 | -0.692 (active) | -0.027 | 0.014 | -0.011 | 0.013 | -0.016 | 0.111 | -0.011 | 0 | -0.039 | 0.026 | -0.03 | 0.008 | -0.002 | 0.003 | 0.043 | 0.018 | -0.036 | -0.098 |
| INPPL1 (UniProt O15357) | 0.012 | 0.02 | 0.049 | -0.013 | 0.004 | 0.011 | -0.005 | -0.001 | 0.034 | 0.014 | 0.023 | 0.01 | 0.028 | -0.02 | -0.047 | 0.095 | -0.017 | -0.06 | 0.005 | 0.019 |
| GSK3A (UniProt P49840) | -0.01 | 0.146 | 0.022 | -0.001 | -0.045 | -0.017 | 0.01 | -0.109 | -0.007 | 0.207 | -0.013 | 0.006 | -0.04 | -0.015 | -0.01 | 0.026 | -0.133 | 0.154 | 0.01 | 0.535 (active) |
| HMBOX1 isoform 5 (UniProt Q6NT76) | 0.051 | 0.021 | 0.026 | 0.007 | 0.072 | -0.014 | 0.052 | 0.015 | 0.005 | 0.054 | 0.028 | -0.086 | -0.001 | 0.122 | -0.059 | -0.038 | -0.043 | -0.071 | -0.003 | -0.013 |
| IGF2BP3 (UniProt O00425) | 0.006 | -0.019 | -0.012 | 0.011 | 0.024 | -0.009 | 0.011 | -0.047 | 0.007 | 0.021 | 0.024 | 0.006 | 0.016 | -0.106 | -0.025 | -0.016 | -0.062 | -0.022 | 0.026 | 0.011 |
| HLCS (UniProt P50747) | 0.012 | 0.023 | -0.005 | -0.019 | -0.025 | 0.018 | -0.015 | 0.029 | 0.057 | -0.032 | -0.002 | 0.034 | -0.001 | -0.034 | -0.054 | 0.003 | 0.293 (active) | -0.041 | -0.026 | 0.027 |
| KATNBL1 (UniProt Q9H079) |  | -0.002 |  |  | 0.156 | -0.029 | -0.002 | 0.082 |  | -0.025 | -0.011 | -0.03 |  | 0.284 | 0.039 |  | -0.105 | 0.055 | -0.068 | -0.004 |
| GORASP1 (UniProt Q9BQQ3) |  | 0.137 | -0.01 | -0.011 | 0.019 | 0.038 | 0.027 | -0.061 | -0.034 | -0.02 | 0.011 | -0.016 |  | -0.065 | 0.092 | -0.019 | -0.025 | 0.08 | 0.03 | 0.016 |
| IGFBP4 (UniProt P22692) | 0.035 | 0.169 | 0.012 | -0.087 | -0.029 | -0.021 | 0.236 | 0.123 | 0.037 | -0.139 |  | -0.171 | -0.281 |  | -0.002 | 0.04 | -0.063 | 0.009 | 0.016 | -0.028 |
| HNRNPM (UniProt M0QZM1) | 0.003 |  |  |  |  |  | 0.121 | -0.068 |  |  | -0.027 |  | 0.229 | 0.171 |  |  |  |  | -0.066 | -0.054 |
| H3-3A (UniProt P84243) | 0.042 | -0.047 |  |  | 0.013 |  |  | -0.034 |  | -0.086 | 0.027 | 0.015 | 0.067 | -0.017 | -0.006 |  | 0.027 | -0.025 |  | -0.028 |
| ITM2B (UniProt Q9Y287) | -0.04 |  | 0.131 | -0.106 | -0.044 | 0.051 | -0.011 | 0.019 | -0.088 |  | 0.021 |  | 0.258 |  |  | -0.012 | -0.141 | 0.069 | -0.053 | -0.012 |
| GPLD1 (UniProt P80108) |  |  |  |  |  |  | -0.058 | -0.187 |  |  |  |  |  |  |  |  |  |  | 0.236 | -0.13 |
| GYPA, A0A2R8Y7F9 | -0.019 |  |  |  |  |  |  |  |  |  |  |  | 0.066 |  |  |  | -0.812 | 0.25 |  |  |
| JAK3 (UniProt P52333) | 0.076 | 0.056 |  |  |  |  |  | -0.016 |  | 0.078 | -0.127 | 0.014 | 0.064 |  | -0.062 |  | 0.524 | -0.488 |  | 0.014 |
| GPA33 (UniProt Q99795) | 0.037 | -0.029 | 0.188 | -0.123 | -0.067 | -0.091 | 0 |  | -0.024 | 0.026 | -0.038 | -0.014 | -0.047 | -0.011 | 0.081 | -0.032 | -0.925 (active) | 0.612 (active) | -0.005 |  |
| IMPDH2 (UniProt H0Y4R1) | -0.025 | -0.047 | -0.069 | -0.112 |  | -0.019 | 0.032 | -0.04 | 0.062 | 0.032 | -0.047 | 0.114 | 0.134 | 0.195 | 0.001 | -0.1 | 0.059 | 0.129 | 0.043 | 0.116 |
| GNB4 (UniProt Q9HAV0) | -0.104 | -0.071 | 0.009 | -0.026 | 0 | -0.05 | -0.036 | 0.073 | 0.084 | 0.202 |  | 0.089 | -0.046 | -0.018 | -0.036 | 0.016 | 0.001 | 0.166 | -0.165 | -0.04 |
| ITPR2 (UniProt Q14571) |  | -0.04 | 0.069 | -0.233 | 0.063 | -0.137 | -0.072 |  | -0.031 | -0.322 |  | -0.044 |  |  | 0.336 | -0.222 |  |  | 0.088 |  |
